# Bioassay records: PubChem BioAssay, several laboratories
# CHT PAM: CHT positive allosteric modulators, primary screen, cell-based, membrane potential dye, choline EC20; B-score at 10 µM; High affinity choline transporter 1 (Homo sapiens), Q9GZV3; actives 0.49% (n = 310,000); AID 488977, 2010; CHT-expressing cells; stronger effect = higher value; LV-AA mutant CHT in HEK293 cells;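 active = initial fluorescence not abnormally high and integrated response B-score, plate-corrected, over 3 SD above library mean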
# AI-2 QS modul: Vibrio harveyi AI-2 quorum sensing modulators, primary screen, JMH597 strain, luminescence/OD600 ratio. Vibrio harveyi JMH597 AI-2 luminescence/OD600 ratio, 9 h; stronger effect = lower value; strain lacks LuxN and CqsS sensors; 0 = neutral-control median. activity change, % at 7.5 µM. actives 0.4% (n = 300,000). AID 2094, 2009; in the data active = activity change below about -75%, passing the limit was not always enough;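 note: luminescence divided by OD600 gain over 9 h not by final OD600 alone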
# ALR H2O2 inh: inhibitors of human ALR sulfhydryl oxidase, primary screen, biochemical, H2O2 detection, HRP-luminol luminescence, single point; purified ALR, DTT oxidation; inhibition, % (test concentration not listed); actives 3.8% (n = 290,000);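 active = mean replicate inhibition above about 79%, with every replicate also reaching it, limit read from the data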
# CHT inh: inhibitors of human choline transporter CHT; High affinity choline transporter 1 (Homo sapiens), Q9GZV3; CHT-expressing cells, membrane potential dye, choline response; stronger effect = lower value; B-score at 10 µM; actives 0.86% (n = 310,000); AID 488975, 2010;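 active = B-score over 3 SD under the library average, and starting fluorescence ratio not unusually high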;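 note: choline stimulus applied at its EC90 after an EC20 pre-addition; B-score computed on integrated fluorescence ratio after choline addition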
# PREPL inhibitor: PREPL enzyme inhibitors, primary screen, biochemical, fluorescence polarization. Prolyl endopeptidase-like (Homo sapiens), Q4J6C6. recombinant PREPL, fluorescence polarization activity-based probe. inhibition, % at 5.96 µM. actives 0.68% (n = 320,000). AID 2751, 2010; in the data active = inhibition above about 43%;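 note: 0% = enzyme with DMSO and 100% = wells lacking enzyme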
# Target sequence (Q4J6C6 whole entry, looked up): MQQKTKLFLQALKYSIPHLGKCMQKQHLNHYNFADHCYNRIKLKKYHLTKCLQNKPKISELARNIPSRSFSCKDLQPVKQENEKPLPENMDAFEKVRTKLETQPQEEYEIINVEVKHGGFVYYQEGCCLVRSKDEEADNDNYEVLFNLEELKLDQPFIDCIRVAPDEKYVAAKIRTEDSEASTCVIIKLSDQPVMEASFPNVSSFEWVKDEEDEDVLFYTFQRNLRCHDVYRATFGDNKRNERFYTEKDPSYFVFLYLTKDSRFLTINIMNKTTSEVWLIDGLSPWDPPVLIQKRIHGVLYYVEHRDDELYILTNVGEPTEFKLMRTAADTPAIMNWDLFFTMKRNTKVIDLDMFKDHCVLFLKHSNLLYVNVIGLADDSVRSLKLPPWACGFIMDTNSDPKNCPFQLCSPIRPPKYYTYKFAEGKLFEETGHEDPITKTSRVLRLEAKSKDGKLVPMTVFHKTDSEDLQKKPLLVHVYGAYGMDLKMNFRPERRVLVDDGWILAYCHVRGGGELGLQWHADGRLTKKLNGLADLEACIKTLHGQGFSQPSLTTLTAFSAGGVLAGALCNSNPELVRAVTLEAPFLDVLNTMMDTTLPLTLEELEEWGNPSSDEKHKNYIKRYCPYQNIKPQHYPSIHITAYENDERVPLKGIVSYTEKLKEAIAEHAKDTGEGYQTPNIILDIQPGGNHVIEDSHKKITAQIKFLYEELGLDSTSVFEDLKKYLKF
# Numbers without * were called inactive; i = inactive; nt = no result given. Hits are enriched below; roughly 5% of the tested compounds scored in any of these assays.
SMILES,CHT PAM,AI-2 QS modul,ALR H2O2 inh,CHT inh,PREPL inhibitor
CCCCN1C(=O)NC(=O)C2(Cc3cc(C)ccc3N(C)C2)C1=O (stereo not drawn),i,17,-7,i,7
COC1=CC=C2[C@H]3Cc4ccc(OC)c5c4[C@@]2(CCN3C)[C@H]1O5,i,3,-53,i,14
CCN1CCN(c2ccc(N)c(C)c2)CC1,i,13,96*,i,12
Cc1cc(O)c2c(C)c(CC(=O)N3C[C@H]4C[C@@H](C3)c3cccc(=O)n3C4)c(=O)oc2c1,i,28,85*,i,13
C[C@@H]1CCC2[C@@H](C)C(=O)O[C@@H]3OC4(C)CCC1[C@@]23OO4 (stereo partly drawn),nt,nt,-3,nt,16
Nc1cc(N2CCNCC2)ccc1[N+](=O)[O-],i,12,3,i,1
CN1C(=O)C(=Cc2ccc(SC3CCCCC3)o2)C(=O)N(C)C1=O,i,12,88*,i,4
COc1c(C=C2C(=O)NC(=O)NC2=O)c(CCN(C)C(=O)c2ccccc2)cc2c1OCO2,i,18,96*,i,5
COc1cc2c(cc1OC)-c1c(OC)c(OC)cc3c1C(C2)N(C)CC3 (stereo not drawn),8.4*,13,-9,i,11
O=C1NC(=S)N(c2ccccc2)C(=O)/C1=C/c1ccco1,i,16,99*,i,-3
Cc1ccsc1-c1nc(CSCC(=O)N2CCC3(CC2)OCCO3)c(C)o1,i,9,99*,i,12
C=CCn1c(O)c(C(C)=NCCN2CCN(C(=S)NC)CC2)c(=O)[nH]c1=O,i,6,-5,i,-1
O=C(O)C1=CC2c3ccccc3C1c1ccccc12,i,43,0,i,6
Nc1ccc(N=Nc2ccccc2)cc1,i,13,98*,i,6
O=C(O)c1cccc2c1NC(C(=O)O)C1CC(Sc3ccccc3[N+](=O)[O-])C(Cl)C21 (stereo not drawn),i,nt,18,i,33
CN1CCN(c2ccc([N+](=O)[O-])c(NCc3ccco3)c2)CC1,i,70,-8,i,12
C=CCN1C(=O)NC(=O)/C(=C/c2cnc(SC)nc2)C1=O,i,6,18,i,5
CC(C)(C)C(=O)O[C@H]1CC[C@@]2(C)C(=CC(=O)C3C2CC[C@]2(C)C(=O)[C@H](O)CC32)C1 (stereo partly drawn),nt,nt,0,nt,3
CC1N=C(c2ccccc2Cl)c2cc(Br)ccc2NC1=O (stereo not drawn),i,11,-4,i,15
CCc1nc2ccc(Br)cc2c(=O)n1-c1ccccc1C(F)(F)F,i,17,-1,i,-9
CCOC(=O)c1c(/N=C/c2c(O)n(-c3cccc(C)c3)c(=O)[nH]c2=O)sc2c1CCCC2,i,19,2,i,5
NNCc1cccc(O)c1,i,13,0,i,-9
Cc1nn(Cc2ccccc2)c(C)c1C=C1C(=O)NC(=O)NC1=O,i,-2,95*,i,-11
Cc1ccc2occ(CN3CC4CC(C3)c3cccc(=O)n3C4)c(=O)c2c1 (stereo not drawn),i,22,3,i,5
CN(C)c1ccc(/C=C2/C(=N\O)C3CCN2CC3)cc1,i,7,99*,i,2
N/C(=N\[N+](=O)[O-])N/N=C/c1ccc(O)cc1,i,6,97*,i,3
O=C(C(=O)N1CCOCC1)c1cn(Cc2ccc(F)cc2)c2ccccc12,i,6,-6,i,13
CCOC(=O)c1cc(CC)sc1/N=C/C1C(=O)NC(=S)NC1=O,i,16,97*,i,-13
CN1Cc2cccnc2N(C)Cc2cc(Cl)ccc21,i,-1,99*,i,-1
COc1cc(C(=O)N/N=C/C23CC[C@@H](O)CC2(O)CC[C@@H]2[C@@H]3CCC3(C)C(C4=CC(=O)OC4)CCC23O)ccc1O (stereo partly drawn),i,13,95*,i,-4
